Screens: PubChem BioAssay, National Center for Advancing Translational Sciences (NCATS)
PNC inhibitor: perinucleolar compartment assembly inhibition; PC3M PTB-GFP, PNC prevalence imaging, 16 h; active compounds read low; 140,000 compounds, 3.1% hits; activity change (PNC), negative = inhibition, % at 10 µM;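 active = readout at or below -70, meaning at least 70% loss of cells showing the perinucleolar compartment, a nuclear body marking cancer cells; inconclusive = readout between -30 and a set limit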;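 note: plate controls were DMSO wells for no effect and camptothecin positive control wells for full effect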
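Read-out is percentage of cells bearing a perinucleolar compartment, from automated 20x imaging of fixed, Hoechst-stained PC3M PTB-GFP cells. Cells were seeded 4 h, then exposed 16 h to compound (23 nl of library stock) in duplicate plates.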
IMPase inh: IMPase inhibition in cells. P97697. CHO-M1 cells, IP1 accumulation, HTRF TR-FRET ratio. inhibition (IP1 accumulation), % at 46.1 µM. 120,000 tested, under 10 active; active = well fitted curve in the direction sought with a large enough effect in the signal ratio, not every such curve was filed as active; inconclusive = small, poorly fitted or top-dose-only effect, or a change in a side signal; inactive = no such curve, though single readings can be large or run the other way; the % refers to the signal ratio;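 note: cells stimulated with carbachol in lithium chloride buffer; plate controls were DMSO basal wells for no effect and reference inhibitor wells for full effect; higher means more IMPase inhibition seen as more IP1 and lower FRET ratio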
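Cellular IMPase inhibition is scored as a rise in cytosolic IP1, detected by competitive TR-FRET between d2-labelled IP1 and a europium anti-IP1 antibody. M1-expressing CHO cells were stimulated with carbachol for 30 min at 37C, with lithium (50 mM LiCl) present in the buffer.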
HPGD block: inhibitors of human 15-hydroxyprostaglandin dehydrogenase (HPGD) | P15428 | purified HPGD, NADH fluorescence kinetic, PGE2 substrate | Potency, µM, for inactives: at the top dose activity change, negative = inhibition, hits mostly inhibitors | 150,000 compounds, 4.3% hits | AID 894; note: potency is the fitted concentration of half-maximal effect
Target sequence (P15428 whole entry, looked up): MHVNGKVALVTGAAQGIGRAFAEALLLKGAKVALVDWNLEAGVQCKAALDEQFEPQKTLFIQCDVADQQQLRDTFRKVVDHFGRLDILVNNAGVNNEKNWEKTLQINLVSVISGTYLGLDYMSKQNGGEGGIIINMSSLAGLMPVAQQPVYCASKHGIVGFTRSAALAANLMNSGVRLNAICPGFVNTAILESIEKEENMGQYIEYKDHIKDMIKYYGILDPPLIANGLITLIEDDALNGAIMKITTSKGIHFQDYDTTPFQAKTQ
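20 nM HPGD preincubated 15 min at room temperature with compound in 50 mM Tris-HCl pH 8, 0.01% Tween 20. Started with 1 mM NAD+ and 30 uM prostaglandin E2; NADH fluorescence (360/450 nm) read 5 times over 30-s intervals, last minus first.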
IMPase Li cell: IMPase inhibition in cells with lithium potentiation. CHO-M1 cells, IP1 TR-FRET (IP-One), carbachol + lithium. Potency, µM (top dose mostly 59.4 µM), without a hit: at the highest dose activity, negative = IMPase inhibition, most hits filed as inhibitors. 210,000 compounds, 0.35% hits; active = well fitted inhibition curve with a large enough effect; inconclusive = small, poorly fitted or top-dose-only effect; inactive = no such curve, though single readings can be large or run the other way;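 note: IP1 builds up when IMPase is blocked and the TR-FRET signal falls; potency is the fitted concentration of half-maximal effect; plate controls were basal vehicle for no effect and high inhibitor control for full effect; nearly all actives have a fitted effect of over 50% in size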
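Lithium-sensitised IP1 accumulation assay; M1-expressing CHO cells treated 30 min at 37C with compound. Competitive antibody detection by time-resolved FRET followed a 10 min room-temperature lysis step.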
ALDH1A1 inh: blocks purified human ALDH1A1 activity; P00352; Purified ALDH1A1, NADH fluorescence, propionaldehyde substrate; Potency, µM (titrated, usually from 75.3 µM), for inactives: top-dose activity, negative = inhibition, actives largely listed as inhibitors; 220,000 compounds, 7.3% hits; AID 1030;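 note: potency is the fitted concentration of half-maximal effect; plate controls were no enzyme wells and a reference inhibitor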
Target sequence (P00352 whole entry, looked up): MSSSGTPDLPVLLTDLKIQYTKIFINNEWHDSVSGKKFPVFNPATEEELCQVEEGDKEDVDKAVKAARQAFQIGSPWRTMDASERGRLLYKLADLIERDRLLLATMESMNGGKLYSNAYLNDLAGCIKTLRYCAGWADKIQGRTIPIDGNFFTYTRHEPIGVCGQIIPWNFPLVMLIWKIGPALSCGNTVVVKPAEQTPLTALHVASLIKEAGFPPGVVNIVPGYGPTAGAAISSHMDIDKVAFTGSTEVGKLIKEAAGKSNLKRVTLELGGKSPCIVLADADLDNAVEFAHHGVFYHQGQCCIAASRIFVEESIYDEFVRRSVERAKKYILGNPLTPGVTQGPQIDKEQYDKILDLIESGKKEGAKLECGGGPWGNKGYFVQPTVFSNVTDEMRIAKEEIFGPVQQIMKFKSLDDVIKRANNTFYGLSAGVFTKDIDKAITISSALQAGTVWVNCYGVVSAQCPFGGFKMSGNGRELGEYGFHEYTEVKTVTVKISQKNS
The depositor's hits bear a star; ? = inconclusive; · = no result shown; [ ] = another dose, or the depositor's remark. Only some compounds are listed: those with a hit (about 11% of all), similar ones and a draw of the others. Unless noted, calls come from the whole dose curve; as a rule, active = well fitted inhibition curve with a large enough effect (not every such curve was filed as active); inconclusive = small, poorly fitted or top-dose-only effect, or another doubt; inactive = no such curve, though single readings can be large or run the other way. Unless noted, % is set by controls: 0 for no effect and ±100 for the full control effect.

SMILES | PNC inhibitor | IMPase inh | HPGD block | IMPase Li cell | ALDH1A1 inh
O=C1C2C3CCCC3=C3CCCC3C2C(=O)N1c1ccccc1 (configuration not stated) | ? | 0 | -8% | 18%[38.3 µM] | 25µM*
CC(C)(C)C(=O)Nc1ccc(Sc2ccc([N+](=O)[O-])cc2)cc1 | -30 | · | 8.9µM* | 17% | 5%
N#Cc1c(-c2ccccc2)nc(SCC(=O)NC2CCCCC2)[nH]c1=O | · | · | · | 10µM* | -16%
CC(C)NC(=O)N1CC2(CCN(C(=O)c3ccncc3)CC2)C1 | · | · | -10% | 3% | 10%
Cc1ccc2c(CC(=O)OCc3csc(C)n3)coc2c1 | -100* | -1 | -10% | 4% | 6%
COc1ccc(C(=O)N2CCC3(CC2)CN(Cc2ccc(C#N)cc2)C3)cc1 | · | · | -9% | -3% | -1%
Cc1ccc(-n2c(=S)[nH]c3sc4c(c3c2=O)CCC4)cc1 | · | · | · | 11µM* | ?
CC(O)/C=C/c1cccc[n+]1C (configuration not stated) | ? | ? | -11% | -11%[38.3 µM] | 25µM*
O=C(Cn1cc(S(=O)(=O)N2CCN(c3ccccc3F)CC2)c2ccccc2c1=O)Nc1cccc(C(F)(F)F)c1 | · | 0 | · | · | ·
CCCn1c(=N)c(C(=O)NC2CCCCC2)cc2c(=O)n3cc(C)ccc3nc21 | · | 1 | · | · | ·
Cc1noc(C)c1C(=O)N1CCC2(CC1)CN(c1cccc(-c3ccccc3)c1)C2 | · | · | ? | 9% | ?
CCOCC(=O)Nc1nc2ccc(OCC)cc2s1 | ? | 2 | -5% | 28%[38.3 µM] | 16µM*
CN(C)C(CNC(=O)c1cc(S(=O)(=O)N(C)c2ccccc2)ccc1Cl)c1cccs1 (configuration not stated) | · | · | · | 18% | -3%
O=C(NCc1ccc2c(c1)OCO2)c1cccs1 | -26 | 2 | 28µM* | -5%[38.3 µM] | 9%
Nc1cc(C(=O)N2CCCC2)cc(C(=O)N2CCCC2)c1 | ? | -6 | -13% | 13%[38.3 µM] | -5%
Cc1cc(C)nc(-n2nc(C)cc2NC(=O)CNCc2ccccc2)n1 | 31 | -12 | -11% | 4%[38.3 µM] | 8.9µM*
CCOC(=O)c1[nH]ncc1CN1CCCC(C(=O)c2ccc(SC)cc2)C1 (configuration not stated) | · | · | · | ? | 35µM*
COC(=O)c1c(C)oc2ccc(N(C(=O)Oc3ccccc3)S(=O)(=O)c3ccc(C(C)(C)C)cc3)cc12 | · | 1 | · | · | ·
COc1ccc(C(=O)NCC(=O)NCC(=O)OCC(=O)c2cccs2)cc1 | ? | · | -12% | -19% | 16µM*
CN(C)/C=N/c1sc2c(c1C#N)CCC2 | -30 | 5 | 25µM* | 1%[38.3 µM] | 10µM*
CC(C)c1ccc(/C=N/NC(=O)c2nnn(-c3nonc3N)c2CSC2=NCCS2)cc1 | 28 | · | -21% | -4% | 20µM*
Clc1cc2c(c(CSc3nc4ccccc4n4cccc34)c1)OCOC2 | · | · | · | · | 0%
Cc1c(C(=O)c2ccc(F)cc2)c2ccccn2c1CCc1ccccn1 | · | · | · | 23% | ?
COc1cccc(Cn2c(=O)c(C)nc3cnc(OCc4ccccc4)nc32)c1 | · | · | -22% | 6% | ?
CCCCCC1CC(CC(C)C(=O)Nc2nncs2)C(=O)O1 (configuration not stated) | 12 | 5 | -10% | 2% | 9%
SMILES | PNC inhibitor | IMPase inh | HPGD block | IMPase Li cell | ALDH1A1 inh
Cc1c(Br)c([N+](=O)[O-])nn1CCCC(=O)Nc1sc2c(c1C(N)=O)CCC(C)C2 (configuration not stated) | ? | · | 11µM* | 17% | 25µM*
O=[N+]([O-])c1ccc(NC(=S)N/C(=N/CS(=O)(=O)c2ccccc2)c2ccccc2)cc1 | ? | 11 | 28µM* | 6%[38.3 µM] | 28µM*
CC(C)CNC(=O)CCCc1c[nH]c2ccccc12 | -3 | 6 | 14µM* | 0%[38.3 µM] | -2%
O=S(=O)(c1ccccc1)c1cnc(-c2ccccc2)nc1N1CCCC1 | · | · | · | 9% | ?
O=C(Nc1ccccc1)C1=C[C@@H](C2CC2)C[C@@H](OCCCCO)O1 | · | · | · | -3% | ?
O=C(CSc1nnc(Nc2ccccc2)s1)Nc1cccc(S(=O)(=O)N2CCCCC2)c1 | -9 | 11 | -16% | 8% | -6%
CC(C)(C)N1C(=O)c2ccc(C(=O)NCc3ccco3)cc2C1=O | -25 | 10 | -14% | 10%[38.3 µM] | 8.9µM*
NC(=S)Cc1nc(-c2ccccc2)cs1 | -15 | · | -17% | -5% | 3.2µM*
CCOC(=O)C1CCCN(C(=O)c2cnn3c(C(F)F)cc(-c4ccc(C)cc4)nc23)C1 (configuration not stated) | -107* | 5 | ? | 16%[38.3 µM] | ?
CCOc1ccccc1C(=O)NCC(=O)O | · | · | · | · | 7%
CC(=O)N(c1cccc(C)c1)C1SC(=O)N(c2ccccc2)C1=O (configuration not stated) | 36 | 8 | · | · | 8.9µM*
COCc1[nH]nc2c1C(c1cccc(OC)c1)C(C#N)=C(N)O2 (configuration not stated) | -12 | 4 | -22% | -9%[38.3 µM] | 28µM*
O=C1CC(N2CCN(c3nc4ccccc4s3)CC2)C(=O)N1Cc1cccs1 (configuration not stated) | ? | 9 | -2% | 17%[38.3 µM] | 22µM*
CCCCc1nc2c(c3c1C[C@H](C)OC3)CN(C(=O)Cc1cccc(OC)c1)CC2 | · | · | -7% | 7% | 7%[13.5 µM]
COc1ccc(Oc2ncc3nc(C)c(=O)n(Cc4cccs4)c3n2)cc1 | · | · | -9% | 12% | -9%
CC1(C)CC(=O)C(C=Nc2cc(C(=O)c3ccccc3)ccc2N)=C(O)C1 | · | · | · | 0% | 11µM*
CC[n+]1ccc(/C=C/c2ccc(N(C)C)cc2)c2ccccc21 | · | · | · | 155% | 22µM*
CNc1nc(-c2ccccc2)[n+](-c2ccc(C)cc2)s1 | 39 | 0 | · | · | 2.5µM*
CCC(C)[C@H](NC(=O)NCc1ccco1)C(=O)OC (some centres not stated) | · | · | · | · | 13µM*
O=c1c(-c2cccc(F)c2)nc2cncnc2n1C1CC1 | · | · | -10% | 1% | -1%
Nc1cc(N2CCCCC2)c([N+](=O)[O-])cc1Cl | 63 | · | -23% | -19% | 3.5µM*
O=C(COC(=O)c1ccc(=O)n(Cc2ccccc2)n1)Nc1ccc2c(c1)OCCO2 | -9 | 6 | -19% | 21%[38.3 µM] | 8.9µM*
O=c1cc(-c2cc3ccccc3oc2=O)c2ccc(O)cc2o1 | · | · | ? | 9% | ?
O=C(c1cn(-c2ccccc2)nc1-c1cccs1)N1CCN(c2ccc(F)cc2)CC1 | -109* | 3 | · | · | ?
S=C1Nc2ccccc2Sc2ccc(Cl)cc21 | -6 | · | -19% | -4% | -8%
SMILES | PNC inhibitor | IMPase inh | HPGD block | IMPase Li cell | ALDH1A1 inh
CCOC(=O)c1ccc(NC(=O)c2cc3c(n(-c4ccc(C)cc4)c2=O)CC(C)(C)CC3=O)cc1 | · | -1 | · | · | ·
Cc1cccc(NC(=O)c2ccc(C3SCC(=O)N3CCc3ccccc3)cc2)c1 (configuration not stated) | 32 | 5 | ? | 6% | ?
CCCCCn1c(N2CCOCC2)nc2c1c(=O)n(CC(N)=O)c(=O)n2C | 12 | -1 | -10% | 1%[38.3 µM] | 3%
CN1CCN(c2ncc3nc(CCc4ccccc4)c(=O)n(Cc4ccc(F)cc4)c3n2)CC1 | · | · | ? | 10% | ?
Cc1ccc(NC(=O)C(SCC(=O)O)c2ccccc2)cc1C (configuration not stated) | -29 | 14[1.84 µM] | -10% | -3%[38.3 µM] | ?
Cc1ccc(N(Cc2ccccc2)Cc2ccccc2)cc1 | · | · | -5% | 10% | 9%[13.5 µM]
CCCCOC(=O)c1ccc(O)cc1 | 15 | 7[20.6 µM] | -17% | 4% | 16%
